The text below walks through data of PubChem BioAssay AID1445 (SRMLSC, 2008).

About 910 (0.41%) of roughly 220,000 compounds were called active. For the sample, actives were picked, then their nearest neighbours and some compounds at random. Results with a measured potency or affinity are listed apart. Unmarked numbers belong to inactive results.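 Rule for the calls: active = primary inhibition above the hit cutoff, then over 50% inhibition at one or more dose response concentrations (cut at about 23% in these data, passing the limit was not always enough); inconclusive = conflicting primary data, or primary hits not chosen for dose response; inactive = low primary inhibition, or under 50% at every dose.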

Chain of Aminopeptidase N (Plasmodium falciparum (isolate 3D7)) (O96935 whole entry, looked up): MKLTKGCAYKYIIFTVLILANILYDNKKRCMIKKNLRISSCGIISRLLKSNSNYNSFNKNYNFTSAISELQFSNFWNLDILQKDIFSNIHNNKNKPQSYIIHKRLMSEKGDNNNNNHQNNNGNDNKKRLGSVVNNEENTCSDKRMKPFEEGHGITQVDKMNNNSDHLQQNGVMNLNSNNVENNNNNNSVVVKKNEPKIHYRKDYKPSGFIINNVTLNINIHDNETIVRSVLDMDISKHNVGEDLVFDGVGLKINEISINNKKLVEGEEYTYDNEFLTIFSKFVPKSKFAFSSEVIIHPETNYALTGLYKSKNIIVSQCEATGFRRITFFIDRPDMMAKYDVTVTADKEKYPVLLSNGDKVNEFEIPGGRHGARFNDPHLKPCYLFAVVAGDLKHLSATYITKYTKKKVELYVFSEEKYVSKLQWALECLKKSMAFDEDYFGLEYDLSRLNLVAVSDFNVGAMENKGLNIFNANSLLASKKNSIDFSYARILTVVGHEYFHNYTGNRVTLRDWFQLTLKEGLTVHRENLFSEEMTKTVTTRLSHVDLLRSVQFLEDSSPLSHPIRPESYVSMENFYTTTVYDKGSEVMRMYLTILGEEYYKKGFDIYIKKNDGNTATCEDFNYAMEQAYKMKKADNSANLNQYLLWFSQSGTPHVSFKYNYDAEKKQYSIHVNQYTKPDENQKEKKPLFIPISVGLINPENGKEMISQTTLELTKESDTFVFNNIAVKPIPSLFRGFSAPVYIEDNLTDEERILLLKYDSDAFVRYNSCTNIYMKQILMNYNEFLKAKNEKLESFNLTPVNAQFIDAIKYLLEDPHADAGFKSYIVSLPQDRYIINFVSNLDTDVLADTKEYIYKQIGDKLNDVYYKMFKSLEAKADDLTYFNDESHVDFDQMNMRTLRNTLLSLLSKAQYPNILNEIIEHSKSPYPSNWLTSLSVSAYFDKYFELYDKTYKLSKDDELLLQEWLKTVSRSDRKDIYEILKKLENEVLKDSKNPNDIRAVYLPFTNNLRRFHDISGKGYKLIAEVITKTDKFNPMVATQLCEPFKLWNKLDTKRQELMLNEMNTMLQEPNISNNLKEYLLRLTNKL

The assay addresses Aminopeptidase N (Plasmodium falciparum (isolate 3D7)) (UniProt O96935). The assay is described as follows: malaria alanyl aminopeptidase activity blockers – biochemical, fluorogenic H-Leu-NHMec substrate, 1536-well (AID 1445).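 Note: plate controls were DMSO full reaction for no effect and no enzyme background for full effect.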 The note with it: recombinant M1AAP, H-Leu-NHMec fluorogenic kinetic assay; at 30 µM, hits give high values unless noted.
As for `O=C(Cc1cccs1)Nn1c(Cc2cccs2)nc2ccccc2c1=O`, the inhibition is 10.8%. The result for `Oc1ccc2ccccc2c1CNc1cnc2ccccc2c1` reads 24.4% (active); that for `O=C(CSc1nc2ccccc2o1)Nc1cc(C(F)(F)F)ccc1N1CCOCC1`, 8.71%.

`COc1cc(/C=C2\SC(=S)N(N3CCOCC3)C2=O)ccc1O`: the inhibition is -11.3%.

Regarding `COC(=O)C(C(C)=O)C1=C/C(=N\S(=O)(=O)c2ccc(C)cc2)c2ccccc2C1=O` (stereo not given), the inhibition was 12.9%. The figure for `N#Cc1cc(C(=O)c2cc(F)ccc2O)cn(Cc2ccccc2)c1=O` is 7.68%. On to `CC(=O)Nc1ccc(S(=O)(=O)NCC(=O)OCC(=O)NC(=O)c2cccn2C)cc1`, for which the inhibition was 3.48%.

`C=CCNc1cc(C(F)(F)F)nc(-c2ccccn2)n1`: the inhibition is -2.8%. For the compound `COc1ccccc1-n1c(C)cc(/C=C2/C(=N)N3C(=NC2=O)SN=C3S(C)(=O)=O)c1C`, the inhibition is 17.9%. For the compound `O=C(NCc1ccco1)C1CCCN(S(=O)(=O)c2cccc3cccnc23)C1` (stereo not given), the inhibition was 9.65%. The figure for `O=c1c2ccccc2nc(-c2ccc(Cl)c(Cl)c2)n1O` is 0.17%.

In the case of `O=C1NCCCC1C(=O)N/N=C/c1ccccc1O` (stereo not given), the inhibition is 9.72%.

Regarding `O=C(CSc1nnc(NCc2ccccc2)s1)NC1CCS(=O)(=O)C1` (stereo not given), the inhibition is -0.46%. Consider `Nc1ccc(-c2nc3cc(N)ccc3s2)cc1`, for which the inhibition was 13%.

As for `Nc1nc(SCC(=O)Nc2cc(-c3ccccc3)nn2-c2ccccc2)n[nH]1`, the inhibition is 26.4% (active).

Turning to `COc1ccc(-c2nc(SCC(=O)NCc3ccco3)c(-c3ccccc3)[nH]2)cc1OC`, the inhibition is 8.46%. The figure for `O=C(Cn1cncn1)N/N=C/c1ccncc1` is -2.16%; for `COc1ccc(-c2nc(CSCC(=O)N3CCN(C)CC3)c(C)o2)cc1OC` it is 1.38%. For `CC1CCc2nc3ccc(S(=O)(=O)N4CCC(C(=O)N5CCCCCC5)CC4)cc3c(C(=O)O)c2C1` (stereo not given), the inhibition is 13.6%. The result for `O=[N+]([O-])c1ccc(Cl)c(-c2ccc(/C=N/c3c(-c4ccco4)nc4ccccn34)o2)c1` reads 6.65%; that for `O=C(CCCN1C(=O)/C(=C\c2ccco2)SC1=S)Nc1ccc2ccccc2c1`, 11.9%. The result for `COc1cc(/C=C2\SC(=O)N(Cc3ccc(Cl)cc3)C2=O)cc([N+](=O)[O-])c1O` reads 29.4%. The result for `Cc1ccc(S(=O)(=O)Nc2ccccc2-c2ccccc2NS(=O)(=O)c2ccc(C)cc2)cc1` reads 17.1%; that for `N#C/C(=C(/O)c1ccc([N+](=O)[O-])cc1)c1nc2ccccc2[nH]1`, 6.69%.

On to `COc1ccc([N+](=O)[O-])cc1NC(=O)c1cc(C)c(C)o1`, for which the inhibition was 8.9%.

As for `CCOC(=O)c1ccc(Nc2nnc(C)c3ccccc23)cc1`, the inhibition is 6.41%. With `C=CCn1c(COc2ccccc2)nnc1SC(C)C(=O)N/N=C/c1cc(Cl)ccc1O` (stereo not given), the inhibition was 46.5% (active). The result for `COc1cccc2c1OC1(C)CC2NC(=O)N1Cc1ccccc1` (stereo not given) reads 1.39%. With `CC(C)C[C@H](NC(=O)c1nc[nH]c1C(=O)N1CCN(C(=O)OC(C)(C)C)CC1)C(=O)OC(C)(C)C`, the inhibition was 14.4%. The figure for `Cc1ccc(-n2c(C)nc3c(cnn3-c3ccc(C)c(C)c3)c2=O)cc1C` is 2.27%. With `Cc1nc2ccc(Cl)cc2c(-c2ccccc2)c1CC(=O)O`, the inhibition was 14.4%. The result for `O=C(O)c1ccc(Nc2nc(-c3cccnc3)nc3ccccc23)cc1` reads 10.8%. The result for `Cc1noc(NS(=O)(=O)c2ccc(NC(=O)CSc3ncccn3)cc2)c1C` reads 1.83%; that for `O=C(NCCc1ccccc1)c1nc2c(nnn2Cc2ccccc2Cl)c(=O)[nH]1`, -9.83%; that for `COCCN(CCOC)Cc1c(O)ccc2c3c(c(=O)oc12)CCC3`, 4.7%. The result for `CC1C(c2ccccc2)N(C)C(c2ccccc2)CC1(O)c1ccccc1` (stereo not given) reads 16.7%; that for `CC(NC(=O)COc1ccc(N(C)S(=O)(=O)c2ccccc2)cc1)c1ccccc1` (stereo not given), 1.27%. Regarding `Cc1nnc(-n2ncc(C#N)c2N)c2nn(-c3cccc(Cl)c3)c(C)c12`, the inhibition is 0.94%. The result for `CCn1c(CC(=O)Nc2cccc(Cl)c2Cl)nnc1SCCOc1ccc(OC)cc1` reads 13.4%; that for `COC(=O)c1c(C)oc2ccc(NS(=O)(=O)c3cccs3)cc12`, 6.82%; that for `CCN(CC)CC(C)(C)NS(=O)(=O)c1ccc(Cl)cc1`, -1.17%.

As to `CC1=NOC(=O)/C1=C/c1ccc(-c2ccc(Cl)cc2)o1`, the inhibition was 5.39%. The result for `CC(=O)c1ccc(OCc2cc([N+](=O)[O-])cc3c2OCOC3)cc1` reads 0.98%. The result for `COc1ccc(NC(=O)CSc2nnc(Cc3cccn3C)n2-c2ccc(F)cc2)cc1` reads 23.8% (active); that for `Nc1ccccc1SCc1ccccc1Cl`, 1.31%; that for `Cc1ccc(N=N/C(=C\O)C(=O)c2ccncc2)cc1`, 27.6% (active).

`Cc1cc2cc(C(c3nnnn3Cc3ccco3)N3CCCCC3)c(=O)[nH]c2cc1C` (stereo not given): the inhibition is 26.8% (active). The result for `O=C(NCc1cccs1)C1CCCN(S(=O)(=O)c2cccs2)C1` (stereo not given) reads 14.9%. For the compound `Cn1c(=O)c2nc(Cl)c(-c3ccccc3)nc2n(C)c1=O`, the inhibition was 4.55%. The result for `N#Cc1nc(-c2ccc(F)cc2)oc1NCCN1CCOCC1` reads 3.45%; that for `O=c1[nH]c(CN2CCN(c3ccc([N+](=O)[O-])cc3)CC2)nc2ccsc12`, 25.9% (active); that for `Cc1ccc(CNC(=O)C(Cc2ccccc2)NS(=O)(=O)c2cccs2)cc1` (stereo not given), -3.28%. For `CCc1nn(CCCC(=O)N2CCc3ccccc3C2)c(=O)c2cc3occc3n12`, the inhibition was 23.8% (active). The result for `CCOc1ccc(NC(=NCc2ccc3c(c2)OCO3)SC2CC(=O)N(c3ccc(C(=O)O)cc3)C2=O)cc1` (stereo not given) reads 1.35%; that for `CCc1ccc2[nH]c(=O)c(CN(Cc3ccccc3)Cc3nnnn3Cc3ccco3)cc2c1`, 13.2%; that for `Cc1ccc2nc(N3C(=O)C(O)=C(C(=O)c4ccco4)C3c3cccs3)sc2c1` (stereo not given), 27.4% (active). The figure for `Cc1cc(NS(=O)(=O)c2ccc(NC(=O)C(C(C)C)N3C(=O)c4ccccc4C3=O)cc2)nc(C)n1` (stereo not given) is 11.3%. For `CC1(C)Cc2c(sc(/N=C/N3CCCCC3)c2C#N)C(C)(C)N1`, the inhibition is 6.45%. `O=C(O)CC1=C(Nc2ccccc2)C(=O)N(c2ccccc2)C1c1ccc(F)cc1` (stereo not given): the inhibition is -3.54%. The result for `COCCCN1C(=O)c2[nH]nc(-c3cc(C)cc(C)c3O)c2C1c1ccc(O)c(OC)c1` (stereo not given) reads 6.71%.

On to `CCOc1ccccc1NC(=S)N1CCCc2ccccc21`, for which the inhibition is 2.13%.

In the case of `COc1ccccc1CNC(=O)C(Cc1c[nH]c2ccccc12)NC(=O)OCc1ccccc1` (stereo not given), the inhibition was 2.3%. The result for `CC(=O)Nc1ccc(NC(C)=O)s1` reads 2.97%; that for `Cc1ccc(OCC(=O)NNC(=O)C(=O)NC(C)(C)C)cc1`, 13.2%; that for `Cc1c(Cl)cccc1NC(=O)CCC(=O)N/N=C/c1ccc[nH]1`, 6.91%.

On to `Cc1ccc(/C=N/NC(=O)C(c2ccncc2)N2CCOCC2)cc1` (stereo not given), for which the inhibition was 2.18%. With `O=c1oc(-c2ccccc2NS(=O)(=O)c2ccccc2)nc2ccccc12`, the inhibition is 9.41%.

As for `Cn1c(CNc2ccccc2O)nc2ccccc21`, the inhibition is 25% (active). The result for `CC(/C=C1\SC(=S)N(NC(=O)c2cccc(O)c2)C1=O)=C\c1ccccc1` reads -3.91%. Regarding `CSc1n[nH]c(NC(C)=O)n1`, the inhibition is 2.22%.

Consider `CCOC(=O)c1c(-c2ccccc2)csc1N1C(=O)Nc2ccccc2N1O`, for which the inhibition was 17%. The figure for `CN(C)c1ccc(NC(=O)Cn2c(=O)n(Cc3ccccc3)c(=O)c3ccccc32)cc1` is 10.9%; for `O=C(COc1ccccc1[N+](=O)[O-])Nc1ccc(Br)cc1` it is -3.79%. The figure for `CC12COC3(C(=O)NCCc4ccccc4)CC1CCC32C` (stereo not given) is 3.11%. `COc1cc(/C=C2\SC(=S)N(N(C)c3ccccc3)C2=O)ccc1O`: the inhibition is 3.49%. The figure for `O=C(NNC(=S)Nc1ccc(F)cc1)C1[C@H]2CCCC[C@@H]12` (stereo not given in full) is -16.1%; for `CC(C)Cc1nnc(NC(=O)CSc2nc(O)c(-c3ccccc3)c(=O)[nH]2)s1` it is 4.36%. `COc1ccc(/C=C/C(=O)NC(=S)Nc2ccc(N3CCN(C(C)=O)CC3)cc2)cc1`: the inhibition was 6.43%. The result for `CC1(C)Oc2ccc3ccc(=O)oc3c2/C(=C/N)C1=O` reads 8.41%; that for `Cc1ccc(CNC(=O)CCc2ccc(S(=O)(=O)NCC(C)C)cc2)cc1`, 8.45%; that for `CS(C)(=O)=NS(=O)(=O)c1ccc(Cl)cc1`, 1.82%. The result for `CC(C(=O)Nc1ccc(S(=O)(=O)N2CCCC2)cc1)N1CCN(C(=O)c2ccco2)CC1` (stereo not given) reads 35.6% (active); that for `N/C(Cc1nc(-c2ccc(Br)cc2)cs1)=N\O`, 1.76%; that for `CC1CCCN(C(=O)CSc2nnc(-c3ccc(S(=O)(=O)N4CCOCC4)cc3)n2C)C1` (stereo not given), 0.7%.

Turning to `N#Cc1cc2c(nc1Cl)CCCC2`, the inhibition is 3.36%. The result for `CC1=CC2=NC(=O)CC(C)(C(=O)N(CC(=O)NC(C)C)C3CCCC3)N2C=C1` (stereo not given) reads 1.08%. The result for `O=C(CSc1nnc(CNc2ccc(Cl)cc2)o1)Nc1nc2ccccc2s1` reads -13%; that for `COC(=O)c1cc2oc(C)cc2n1CC(=O)N(C)c1ccccc1`, 24.4% (active).

`CCOP(=O)(OCC)c1nc(-c2ccc(Cl)cc2Cl)oc1N1CCCCC1`: the inhibition was 10.7%.

As for `Cc1cc(NS(=O)(=O)c2ccc(NC(=O)CSc3nc4sc(C(=O)O)c(C)c4c(=O)[nH]3)cc2)no1`, the inhibition is 16.3%. The result for `CC1(c2ccc(OC(F)F)cc2)NC(=O)N(CC(=O)Nc2ccc3c(c2)OCO3)C1=O` (stereo not given) reads 22.2%. The result for `CCCn1c(OC)nc2c1c(=O)n(C)c(=O)n2C` reads 1.88%; that for `Nc1c(S(=O)(=O)c2ccccc2)c2nc3ccccc3nc2n1Cc1ccco1`, 21.5%. Regarding `COc1ccc2cc1Oc1ccc(cc1)C[C@H]1c3cc(c(OC)cc3CCN1C)Oc1c(OC)c(OC)cc3c1[C@H](C2)N(C)CC3`, the inhibition is 0.59%. The figure for `Cc1ccc(NC(NC(=O)c2ccccc2[N+](=O)[O-])C(Cl)(Cl)Cl)cc1` (stereo not given) is 7.36%.
